The record followed here is PubChem BioAssay (NCI).

Among the test systems are OVCAR-8 ovarian; OVCAR-5 ovarian; SK-OV-3 ovarian; IGROV1 ovarian; OVCAR-3 ovarian; HS 578T breast; NCI/ADR-RES ovarian; RPMI-8226 leukemia; OVCAR-4 ovarian.
Holding throughout (assay): NCI-60 one-dose screen, 48 h (100 = growth as untreated, 0 = no growth, -100 = all killed)
Settings in all cases: 10 µM unless noted

SMILES strings stand for the structures. This is part of a sample that, as a whole, favours compounds with a hit. Of some 83,000 tested, about 20% had one in any assay.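 Results are percent growth after 48 hours of single-concentration exposure. 100 means growth as in untreated cells, lower positive values show inhibition; negative values down to -100 show cell death.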 Values without a mark were called inactive. Calls of active or inactive are those of the source. Rule for the calls: active = growth percent below 10; inactive = the rest.

With `O=C(O)C1CCCN1C(=O)OCc1ccccc1` (stereo not given), the growth is 94.8% in the test on OVCAR-8 ovarian; 105% in the test on OVCAR-5 ovarian; 102% with SK-OV-3 ovarian; 104% with IGROV1 ovarian; 120% with OVCAR-3 ovarian; 100% in the test on HS 578T breast. In addition, the growth with NCI/ADR-RES ovarian was 105%.
Regarding `CCN(Cc1ccc(Cl)c(Cl)c1)c1ccc2nc(N)nc(N)c2c1C`, the growth in the test with RPMI-8226 leukemia was -54% (active); in the test on OVCAR-8 ovarian it was -59.9% (active); with OVCAR-5 ovarian, -100% (active); in the test on SK-OV-3 ovarian it was -97.6% (active); in the test with IGROV1 ovarian it was -79% (active); in the test on HS 578T breast, -42.5% (active). The growth in the test on NCI/ADR-RES ovarian is -94.4% (active).
Take `CCNC(=O)OCCc1c2ccccc2nc2ccccc12`: the growth with RPMI-8226 leukemia is 76.7%; in the test with OVCAR-8 ovarian it was 98%; in the test with OVCAR-5 ovarian, 111%; in the test on OVCAR-4 ovarian, 98.1%; in the test with SK-OV-3 ovarian, 109%; with OVCAR-3 ovarian, 109%. For the same compound, the growth in the test with HS 578T breast is 90.2%; in the test on NCI/ADR-RES ovarian, 119%.
As for `CCOC(=O)CNC(=O)Sc1ccc(C(C)(C)C)cc1`, the growth with OVCAR-8 ovarian was 94%; in the test on OVCAR-5 ovarian, 123%; with OVCAR-4 ovarian, 89.7%; in the test on SK-OV-3 ovarian it was 116%; in the test with IGROV1 ovarian, 74.9%; in the test with OVCAR-3 ovarian, 104%. In addition, the growth was 99.2% in the test with HS 578T breast and 102% in the test with NCI/ADR-RES ovarian.
